Measured values: PubChem BioAssay
Activity calls are given as the source filed them.

What was measured:
[1] = small molecules captured by biotinylated probe aFSTL3 – biochemical, small-molecule microarray, fluorescence 635/667, stem cell growth factor project, primary screen (AID 1064); conditions: higher = more signal;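 also: measures binding of the biotinylated anti-FSTL3 antibody to printed compounds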
[2] = binders from COS7 lysate, DM2A8 probe, primary screen, torsin A project, cell lysate, small-molecule microarray, fluorescence 635/667 (AID 1065); conditions: higher = more signal, COS7 lysate expressing mutant human TOR1A
[3] = small molecules captured by biotinylated probe aFGF2 – biochemical, small-molecule microarray, fluorescence 635/667, stem cell growth factor project, primary screen (AID 1067); conditions: higher = more signal;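 also: measures binding of biotinylated aFGF2 protein to printed compounds on slides; z-score merges feature fluorescence and signal-to-noise across triplicate slides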
[4] = small molecules captured by biotinylated probe aFGF10 – biochemical, small-molecule microarray, fluorescence 635/667, stem cell growth factor project, primary screen (AID 1071); conditions: higher = more signal;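 also: score merges 667 nm spot intensity and signal to noise from triplicate slides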
[5] = target: Neurogenic locus notch homolog protein 2 (Homo sapiens) (UniProt Q04721); experiment: small molecules binding Notch2 protein – biochemical, small-molecule microarray, 635 nm fluorescence, stem cell growth factors, primary screen (AID 1073); conditions: higher = more signal
[6] = target: Pro-neuregulin-1, membrane-bound isoform (Homo sapiens) (UniProt Q02297); experiment: small molecules binding neuregulin-1 protein – biochemical, small-molecule microarray, fluorescence 635/667, psychiatric disease protein project, primary screen (AID 1075); conditions: NRG1 binding, 635 nm fluorescence, higher = more signal;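 also: score combines 667 nm spot fluorescence with signal to noise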
[7] = tested on: Neuregulin-1 EGF-like domain; experiment: small molecules binding NRG1 EGF domain – biochemical, small-molecule microarray, 635 nm fluorescence, primary screen (AID 1081); conditions: higher = more signal;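 also: binding of the protein to compounds printed on small-molecule microarray slides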
[8] = FRG1 expression reporter modulators in myotubes – cell-based, C2C12 myotubes, firefly/Renilla luciferase, luminescence, FRG1 inhibition for FSHD, primary screen (AID 1084); conditions: FRG1 promoter luciferase, higher = more signal, called active from +8 up or from −8 down
[9] = small molecules captured by biotinylated probe aFST – biochemical, small-molecule microarray, fluorescence 635/667, stem cell growth factor project, primary screen (AID 1086); conditions: higher = more signal;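 also: score merges 667 nm fluorescence with signal-to-noise of each printed compound spot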
[10] = binders of probe aHhip on microarray, primary screen, stem cell growth factor project, biochemical, small-molecule microarray, fluorescence 635/667 (AID 1087); conditions: higher = more signal;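 also: score merges spot fluorescence at 667nm with spot signal to noise ratio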

Sequence of Neurogenic locus notch homolog protein 2 (Homo sapiens) (Q04721 whole entry, looked up, canonical isoform): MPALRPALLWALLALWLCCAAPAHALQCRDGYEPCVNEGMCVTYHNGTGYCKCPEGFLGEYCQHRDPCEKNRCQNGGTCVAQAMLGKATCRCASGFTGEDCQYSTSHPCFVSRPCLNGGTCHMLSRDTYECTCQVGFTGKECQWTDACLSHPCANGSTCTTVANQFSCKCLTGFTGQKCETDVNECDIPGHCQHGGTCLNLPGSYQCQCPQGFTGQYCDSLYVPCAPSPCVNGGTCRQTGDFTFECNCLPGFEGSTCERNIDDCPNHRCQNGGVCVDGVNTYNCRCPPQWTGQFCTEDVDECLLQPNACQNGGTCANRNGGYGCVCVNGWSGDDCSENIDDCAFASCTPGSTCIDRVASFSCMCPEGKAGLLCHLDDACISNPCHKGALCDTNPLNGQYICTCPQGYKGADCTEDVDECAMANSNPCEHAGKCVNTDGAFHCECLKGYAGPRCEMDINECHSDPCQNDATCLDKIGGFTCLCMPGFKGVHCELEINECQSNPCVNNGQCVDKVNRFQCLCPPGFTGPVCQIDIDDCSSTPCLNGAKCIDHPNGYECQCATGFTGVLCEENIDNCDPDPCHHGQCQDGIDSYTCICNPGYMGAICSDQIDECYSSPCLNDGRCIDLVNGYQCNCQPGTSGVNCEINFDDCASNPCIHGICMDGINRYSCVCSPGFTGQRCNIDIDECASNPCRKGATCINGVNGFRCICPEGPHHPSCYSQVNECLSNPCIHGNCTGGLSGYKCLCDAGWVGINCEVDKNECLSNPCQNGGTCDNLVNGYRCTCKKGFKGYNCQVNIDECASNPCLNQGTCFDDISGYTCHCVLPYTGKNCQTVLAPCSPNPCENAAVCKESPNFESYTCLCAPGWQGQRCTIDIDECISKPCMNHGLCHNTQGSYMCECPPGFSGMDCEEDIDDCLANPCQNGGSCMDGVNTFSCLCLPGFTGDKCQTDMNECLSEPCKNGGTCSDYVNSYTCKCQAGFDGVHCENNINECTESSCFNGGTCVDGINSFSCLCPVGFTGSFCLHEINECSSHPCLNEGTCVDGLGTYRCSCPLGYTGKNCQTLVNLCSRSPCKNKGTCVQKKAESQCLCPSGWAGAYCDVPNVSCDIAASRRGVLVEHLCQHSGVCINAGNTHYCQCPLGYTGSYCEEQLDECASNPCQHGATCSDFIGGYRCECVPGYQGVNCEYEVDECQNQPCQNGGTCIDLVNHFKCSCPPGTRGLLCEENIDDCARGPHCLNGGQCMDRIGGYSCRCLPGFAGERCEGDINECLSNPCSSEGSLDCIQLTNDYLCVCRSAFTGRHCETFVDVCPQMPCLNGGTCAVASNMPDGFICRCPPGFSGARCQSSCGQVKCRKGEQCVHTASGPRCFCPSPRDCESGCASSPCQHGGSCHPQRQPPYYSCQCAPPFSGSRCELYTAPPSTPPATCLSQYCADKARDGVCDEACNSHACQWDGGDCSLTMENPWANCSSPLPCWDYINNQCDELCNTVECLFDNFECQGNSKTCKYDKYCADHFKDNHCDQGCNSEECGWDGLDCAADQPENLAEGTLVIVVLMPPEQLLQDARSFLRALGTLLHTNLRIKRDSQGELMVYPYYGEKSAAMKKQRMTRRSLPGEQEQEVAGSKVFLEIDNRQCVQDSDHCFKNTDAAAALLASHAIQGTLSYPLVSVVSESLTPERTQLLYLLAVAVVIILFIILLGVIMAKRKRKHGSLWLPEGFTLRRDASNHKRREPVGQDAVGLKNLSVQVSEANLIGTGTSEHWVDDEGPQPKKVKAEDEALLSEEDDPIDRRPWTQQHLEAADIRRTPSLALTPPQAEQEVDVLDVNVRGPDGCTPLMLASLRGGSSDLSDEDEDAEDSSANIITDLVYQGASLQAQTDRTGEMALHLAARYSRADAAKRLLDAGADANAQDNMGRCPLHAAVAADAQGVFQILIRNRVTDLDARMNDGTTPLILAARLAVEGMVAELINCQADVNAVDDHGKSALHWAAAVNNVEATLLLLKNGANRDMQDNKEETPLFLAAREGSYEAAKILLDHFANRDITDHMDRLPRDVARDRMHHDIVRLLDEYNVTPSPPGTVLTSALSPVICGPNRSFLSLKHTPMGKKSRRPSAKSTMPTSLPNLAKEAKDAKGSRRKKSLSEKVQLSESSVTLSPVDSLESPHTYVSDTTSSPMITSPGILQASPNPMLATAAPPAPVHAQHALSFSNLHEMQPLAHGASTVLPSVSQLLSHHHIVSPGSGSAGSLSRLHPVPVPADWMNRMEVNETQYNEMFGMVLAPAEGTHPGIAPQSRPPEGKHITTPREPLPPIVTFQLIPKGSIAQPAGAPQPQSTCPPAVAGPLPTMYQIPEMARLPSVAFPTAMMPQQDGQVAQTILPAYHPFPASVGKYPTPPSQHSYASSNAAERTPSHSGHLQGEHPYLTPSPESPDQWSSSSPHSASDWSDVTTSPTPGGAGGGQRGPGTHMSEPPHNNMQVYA
Sequence of Pro-neuregulin-1, membrane-bound isoform (Homo sapiens) (Q02297 whole entry, looked up, the tested form may be a part, canonical isoform): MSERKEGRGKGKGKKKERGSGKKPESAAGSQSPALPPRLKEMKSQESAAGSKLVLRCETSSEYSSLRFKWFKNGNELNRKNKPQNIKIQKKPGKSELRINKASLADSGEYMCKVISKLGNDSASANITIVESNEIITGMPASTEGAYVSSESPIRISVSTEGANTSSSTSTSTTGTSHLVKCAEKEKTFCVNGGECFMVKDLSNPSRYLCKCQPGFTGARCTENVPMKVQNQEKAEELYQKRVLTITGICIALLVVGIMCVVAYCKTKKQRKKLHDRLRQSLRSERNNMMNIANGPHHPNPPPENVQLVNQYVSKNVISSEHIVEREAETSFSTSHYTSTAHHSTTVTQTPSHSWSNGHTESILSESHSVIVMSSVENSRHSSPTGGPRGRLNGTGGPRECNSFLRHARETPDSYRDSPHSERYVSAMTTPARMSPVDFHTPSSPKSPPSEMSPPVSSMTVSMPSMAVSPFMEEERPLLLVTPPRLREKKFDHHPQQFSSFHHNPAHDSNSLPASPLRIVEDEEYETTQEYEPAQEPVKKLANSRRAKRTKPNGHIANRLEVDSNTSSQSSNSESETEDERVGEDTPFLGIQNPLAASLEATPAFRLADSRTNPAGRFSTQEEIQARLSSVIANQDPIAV

Structure (SMILES) | composite z-score [1] | composite z-score [2] | composite z-score [3] | composite z-score [4] | composite z-score [5] | composite z-score [6] | composite z-score [7] | z-score [8] | composite z-score [9] | composite z-score [10]
C[C@@H](ON=C1[C@H]2CCn3c(=O)n(-c4ccccc4)c(=O)n3[C@H]2[C@H](O)[C@@H]2O[C@H]12)c1cn([C@@H]2COC[C@H]2O)nn1 | -0.648 | 0.653 | -0.0529 | 0.35 | 0.213 | 0.406 | 0.261 | 1.15 (inactive) | 0.236 | 0.0274
CC(C)(C)N1C(=O)[C@H]2[C@H]3[C@H](O)[C@H](O)CC(=O)[C@@H]3CC[C@H]2C1=O | 1.64 | 0.0227 | -0.156 | 0.673 | 0.259 | -0.404 | 0.304 | -0.255 (inactive) | 0.723 | -0.0645
CCOC(=O)[C@H](Cc1ccccc1)NC(=O)CCC1CC(OC(=O)NCCc2ccc(F)cc2)CC2(CCCC(COC(=O)NCC3CCCCC3)O2)O1 (stereo not given in full) | -0.509 | 0.574 | -0.0425 | 0.582 | 1.42 | 0.513 | 1.1 | -0.692 (inactive) | 0.676 | -0.302
CCCCC#C[C@@H]1C=C[C@H](Oc2cc(OC)c(OC)c(OC)c2)[C@@H](COC(=O)OCC)O1 | -0.682 | -0.0561 | -0.116 | -0.0152 | -0.526 | -0.158 | -0.365 | -0.214 (inactive) | -0.311 | 0.141
COC(=O)[C@H]1O[C@@H](c2c(OC)c(OC)c(C)c(OC)c2OC)[C@H](C)[C@@H](O)[C@H]1C | -0.341 | 0.499 | 0.0066 | 0.915 | 1.06 | 0.368 | 0.741 | -0.204 (inactive) | 0.224 | -0.0965
COc1cccc([C@H]2Oc3ccc(OC)cc3C(=NOC[C@@H](O)COCc3ccco3)[C@@H]2O)c1 | -0.434 | 0.0488 | -0.158 | -1.12 | -1.29 | -0.984 | -1.7 | -0.765 (inactive) | -0.625 | -0.388
O=C1[C@H]2[C@H]3[C@H](O)[C@H](O)CC(=NOC[C@@H](O)COCc4ccco4)[C@H]3CC[C@H]2C(=O)N1C[C@@H]1CCCO1 | -0.634 | 1.03 | -0.265 | 0.133 | 0.256 | -0.285 | 1.15 | 0.839 (inactive) | -0.181 | -0.337
O=C1[C@H]2[C@H]3[C@H](O)[C@H](O)CC(=NO[C@@H]4O[C@H](CO)[C@@H](O)[C@H](O)[C@H]4O)[C@H]3CC[C@H]2C(=O)N1c1cccc(Oc2ccccc2)c1 | -0.249 | 0.128 | -0.0867 | 0.435 | 0.387 | -0.106 | 0.843 | 0.0203 (inactive) | -0.278 | -0.0024
CCOC(=O)[C@H](Cc1ccccc1)NC(=O)CCC1CC(OC(=O)NCCc2ccc(F)cc2)CC2(CCCC(COC(=O)NCCOC)O2)O1 (stereo not given in full) | -0.584 | 0.114 | -0.0291 | 0.868 | 1.04 | 0.326 | 1.11 | 0.753 (inactive) | 0.169 | -0.248
CC(C)=CCCC(C)=CCON=C1C[C@@H](O)[C@@H](O)[C@@H]2[C@@H]3C(=O)N(Cc4ccccc4)C(=O)[C@@H]3CC[C@H]12 | -0.402 | -0.0325 | -0.0263 | 0.734 | 0.686 | 0.774 | 1.06 | 0.134 (inactive) | 0.342 | -0.305
CCOC(=O)[C@H](Cc1ccccc1)NC(=O)CCC1CC(OC(=O)NCc2ccc3c(c2)OCO3)CC2(CCCC(COC(=O)NCCc3ccccc3OC)O2)O1 (stereo not given in full) | -0.259 | 0.058 | -0.147 | 0.471 | 1.26 | 1.04 | 1.1 | 1.04 (inactive) | 0.569 | 0.141
CO[C@H]1COC(=O)CC=C[C@H](C)[C@@H](OC)COC(=O)[C@@H](C)NC(=O)CC=C[C@@H]1C | -0.548 | 1.9 | -0.177 | 0.0365 | -0.411 | -0.255 | 0.515 | 0.447 (inactive) | -0.251 | -0.196
O=C1[C@H]2[C@H]3[C@H](O)[C@H](O)CC(=NOC[C@@H](O)COCc4ccco4)[C@H]3CC[C@H]2C(=O)N1c1ccc(F)cc1F | -0.191 | 0.862 | -0.142 | 0.0434 | -0.853 | -0.452 | 1.23 | -1.53 (inactive) | -0.999 | -0.0047
CCOC(=O)CCN1C(=O)[C@H]2[C@H]3[C@H](O)[C@H](O)CC(=NOCc4ccccc4)[C@H]3CC[C@H]2C1=O | 1.08 | -0.164 | -0.121 | 0.11 | 0.206 | -0.188 | -0.368 | -0.0531 (inactive) | 0.494 | -0.236
CO[C@@H]1C=CCC(=O)N2CCC[C@H]2C(=O)OC[C@@H](C)C(=O)OC[C@H]1C | -0.605 | 1.7 | -0.159 | 0.492 | 0.156 | -0.582 | 0.477 | -1.15 (inactive) | 0.274 | 0.238
COc1cccc([C@@H]2Oc3ccc(OC)cc3C(=O)[C@H]2O)c1 | -0.457 | 0.0796 | 0.0288 | 0.209 | 0.5 | 0.788 | 1.04 | 7.25 (inactive) | -0.0662 | -0.0994
CC(CCN1CCCCc2nc(C)c(C)cc21)=NO[C@@H](C)c1cn([C@H](CO)Cc2ccccc2)nn1 | 1.22 | 1.06 | -0.177 | 0.171 | 0.174 | 0.605 | 0.695 | 1.19 (inactive) | 0.163 | 0.347

Structure (SMILES) | composite z-score [1] | composite z-score [2] | composite z-score [3] | composite z-score [4] | composite z-score [5] | composite z-score [6] | composite z-score [7] | z-score [8] | composite z-score [9] | composite z-score [10]
O=C1C[C@@H](O)[C@@H](O)[C@@H]2[C@@H]3C(=O)N(Cc4ccc5c(c4)OCO5)C(=O)[C@@H]3CC[C@H]12 | -0.296 | 0.348 | -0.0218 | 0.477 | 0.558 | 0.229 | 0.29 | 0.376 (inactive) | 0.078 | 0.0505
CO[C@@H]1COC(=O)[C@@H](C)NC(=O)CC=C[C@@H](C)[C@H](NS(=O)(=O)c2ccc(C)cc2)COC(=O)[C@H](C)NC(=O)CC=C[C@H]1C | -0.505 | 0.441 | -0.119 | 0.189 | -0.167 | -0.523 | 0.388 | 0.0404 (inactive) | -0.0334 | 0.168
O=C1C=C[C@@H](O)[C@@H]2[C@@H]3C(=O)N(c4ccc(F)cc4F)C(=O)[C@@H]3CC[C@@H]12 | -0.298 | 0.55 | -0.0493 | 0.547 | 0.611 | 0.12 | 0.384 | -0.996 (inactive) | 0.142 | -0.0994
CO[C@H]1COC(=O)[C@H](C)NC(=O)CC=C[C@@H](C)[C@H](OC)COC(=O)[C@@H](OCc2ccccc2)C=C[C@@H]1C | -0.628 | 0.996 | -0.0877 | -0.299 | -0.542 | -0.954 | -1.45 | -0.0754 (inactive) | 0.0521 | -0.0994
CCOC(=O)[C@H](CC(C)C)NC(=O)CCC1CC(OC(=O)NCc2cccc3ccccc23)CC2(CCCC(COC(=O)NCCOc3ccccc3)O2)O1 (stereo not given in full) | -0.646 | 0.374 | -0.016 | 0.273 | 1.2 | 0.647 | 1.01 | 1.67 (inactive) | 0.0697 | 0.224
COc1ccc(O[C@H]2C=C[C@@H](c3ccccc3)O[C@@H]2COC(=O)CCC(C)=NOC(C)CN2CCCc3nc(C)c(C)cc32)cc1 (stereo not given in full) | -0.451 | -0.395 | -0.062 | 0.623 | 0.571 | 0.858 | 0.967 | -0.863 (inactive) | 0.506 | -0.199
COC(=O)NCC=Cc1nc(CCCO)co1 | -0.596 | 0.273 | -0.0174 | 0.525 | 0.623 | 0.177 | 0.414 | -0.435 (inactive) | 0.0512 | -0.287
O=C(NN=C1C[C@@H](O)[C@@H](O)[C@@H]2[C@@H]3C(=O)N(C4CCCCC4)C(=O)[C@@H]3CC[C@@H]12)OCc1ccccc1 | -0.107 | 0.2 | -0.0667 | 0.0505 | -0.103 | -0.32 | -0.235 | 0.448 (inactive) | 0.818 | -0.16
O=C(NN=C1C[C@@H](O)[C@@H](O)[C@@H]2[C@@H]3C(=O)N(C[C@@H]4CCCO4)C(=O)[C@@H]3CC[C@@H]12)OCc1ccccc1 | -0.51 | 2.32 | -0.173 | -0.522 | -0.122 | -0.802 | 0.631 | -0.891 (inactive) | -0.0104 | -0.0994
COC(=O)[C@H](C)NC(=O)CCC1CC(OC(=O)NCCc2ccc(F)cc2)CC2(CCCC(COC(=O)NCc3cccc(C(F)(F)F)c3)O2)O1 (stereo not given in full) | -0.632 | 0.041 | -0.0265 | 0.624 | 1.36 | 0.0829 | 0.729 | 0.286 (inactive) | 0.829 | -0.0645
CC(C)=CCCC(C)=CCON=C1C[C@@H](O)[C@@H](O)[C@@H]2[C@@H]3C(=O)N(c4ccc(F)cc4F)C(=O)[C@@H]3CC[C@@H]12 | -0.245 | 0.87 | -0.116 | 0.546 | -0.205 | 0.895 | 0.314 | 0.656 (inactive) | 0.356 | 0.0505
O=C1C[C@@H](O)[C@@H](O)[C@@H]2[C@@H]3C(=O)N(C[C@@H]4CCCO4)C(=O)[C@@H]3CC[C@@H]12 | -0.58 | 0.203 | -0.0329 | 0.58 | 0.686 | 0.123 | 0.459 | -1.13 (inactive) | 0.817 | 0.21
CCOC(=O)[C@H](Cc1ccccc1)NC(=O)CCC1CC(OC(=O)NCCc2ccc(F)cc2)CC2(CCCC(COC(=O)NCCc3ccccc3OC)O2)O1 (stereo not given in full) | -0.582 | 0.238 | -0.0592 | 0.82 | 0.879 | 0.729 | 1.22 | 0.865 (inactive) | 0.759 | -0.134
COC(=O)CC=C[C@@H](C)[C@@H](C=NOC[C@H]1O[C@H](c2ccccc2)C=C[C@@H]1Oc1ccc(OC)cc1)NS(=O)(=O)c1ccc(C)cc1 | 0.577 | -0.564 | -0.127 | -1.06 | -0.766 | -0.754 | -1.29 | -0.461 (inactive) | -0.0763 | -0.0645
CC(C)CON=C1C[C@@H](O)[C@@H](O)[C@@H]2[C@@H]3C(=O)N(c4ccc(F)cc4F)C(=O)[C@@H]3CC[C@H]12 | -0.337 | 1.29 | -0.214 | 0.269 | 0.737 | 0.668 | 1.23 | -0.858 (inactive) | 0.803 | 0.111
O=C1C2=CC[C@H]3C(=O)N(c4cccc(Oc5ccccc5)c4)C(=O)[C@H]3[C@H]2[C@H](O)[C@@H]2O[C@H]12 | -0.476 | 0.337 | -0.14 | 0.258 | -0.139 | 0.0597 | 0.129 | -0.492 (inactive) | 0.373 | -0.184
